# Assay results reported in PMC7862700, “An all-to-all approach to the identification of sequence-specific readers for epigenetic DNA modifications on cytosine”.
# Tests used:
# Assay in all cases: DAPPL (digital affinity profiling via proximity ligation, sequencing); 10 mM Tris-HCl pH 7.5, 50 mM NaCl, 1 mM DTT, 4% glycerol, room temperature, 30 min; GST-TFs on glutathione beads, 16-mer random dsDNA library, 0.1% formaldehyde crosslink after washing; high values mean tight binding
# FLI1 = molecular target: T1, FLI1 (Homo sapiens, UniProt Q01543 1-452); settings: protein: recombinant; tags: N-terminal GST; dsDNA, one strand shown
# T1 sequence: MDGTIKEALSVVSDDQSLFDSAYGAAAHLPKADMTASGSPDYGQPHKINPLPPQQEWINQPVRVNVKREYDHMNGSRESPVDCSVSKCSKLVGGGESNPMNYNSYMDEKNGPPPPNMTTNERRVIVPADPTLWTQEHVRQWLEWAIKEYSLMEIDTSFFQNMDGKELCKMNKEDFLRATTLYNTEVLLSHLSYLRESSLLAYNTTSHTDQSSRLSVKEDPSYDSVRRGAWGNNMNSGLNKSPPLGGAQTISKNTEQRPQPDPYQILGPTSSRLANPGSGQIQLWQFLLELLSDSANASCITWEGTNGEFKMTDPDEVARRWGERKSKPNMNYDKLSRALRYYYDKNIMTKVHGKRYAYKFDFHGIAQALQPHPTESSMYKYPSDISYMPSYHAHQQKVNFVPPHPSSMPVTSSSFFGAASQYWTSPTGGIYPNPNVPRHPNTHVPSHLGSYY
# How it was run: (§1)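 Human transcription factors fused to GST were expressed in yeast, captured on glutathione beads, given DNA barcodes and pooled with a GST-only negative control. Pools were incubated with 200 nmole of a 16-mer random double-stranded DNA library in Tris/NaCl/DTT/glycerol buffer at room temperature for 30 min. They were then washed, crosslinked with 0.1% formaldehyde, proximity-ligated (BsaI/T4 ligase, 1 h, 37 °C), PCR-amplified and sequenced on an Illumina NextSeq500. Binding signal is each 6-mer's read frequency for a factor divided by its frequency for the GST control.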
# ELK1 = molecular target: T2, ELK1 (Homo sapiens, UniProt P19419 1-428); settings: protein: recombinant; tags: N-terminal GST; dsDNA, one strand shown
# T2 sequence: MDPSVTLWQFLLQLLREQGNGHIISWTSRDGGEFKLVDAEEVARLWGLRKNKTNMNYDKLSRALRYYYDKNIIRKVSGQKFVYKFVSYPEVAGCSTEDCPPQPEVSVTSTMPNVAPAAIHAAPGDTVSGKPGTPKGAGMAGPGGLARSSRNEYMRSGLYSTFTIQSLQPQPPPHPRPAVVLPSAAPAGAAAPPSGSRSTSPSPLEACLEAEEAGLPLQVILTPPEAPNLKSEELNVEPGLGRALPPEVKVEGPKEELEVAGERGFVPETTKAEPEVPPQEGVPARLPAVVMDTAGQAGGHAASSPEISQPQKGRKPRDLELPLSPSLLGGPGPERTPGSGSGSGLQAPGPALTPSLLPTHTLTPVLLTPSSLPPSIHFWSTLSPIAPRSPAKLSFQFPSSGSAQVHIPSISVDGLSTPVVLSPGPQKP
# How it was run: as §1
# GABPA = molecular target: T3, GABPA (Homo sapiens, UniProt Q06546 1-454); settings: protein: recombinant; tags: N-terminal GST; dsDNA, one strand shown
# T3 sequence: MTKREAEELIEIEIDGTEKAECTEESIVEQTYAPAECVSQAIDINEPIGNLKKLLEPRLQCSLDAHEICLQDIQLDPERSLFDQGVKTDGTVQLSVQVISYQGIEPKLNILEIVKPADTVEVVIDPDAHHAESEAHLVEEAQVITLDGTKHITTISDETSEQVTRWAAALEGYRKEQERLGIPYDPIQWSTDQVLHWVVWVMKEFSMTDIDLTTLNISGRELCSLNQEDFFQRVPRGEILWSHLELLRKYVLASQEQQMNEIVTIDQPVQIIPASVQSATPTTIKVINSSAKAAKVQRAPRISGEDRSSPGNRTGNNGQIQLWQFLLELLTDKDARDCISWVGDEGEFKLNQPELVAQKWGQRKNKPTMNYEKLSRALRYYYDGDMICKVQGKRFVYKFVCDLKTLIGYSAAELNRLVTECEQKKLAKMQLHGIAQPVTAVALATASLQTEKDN
# How it was run: as §1
# ERG = molecular target: T4, ERG (Homo sapiens, UniProt P11308 1-479); settings: protein: recombinant; tags: N-terminal GST; dsDNA, one strand shown
# T4 sequence: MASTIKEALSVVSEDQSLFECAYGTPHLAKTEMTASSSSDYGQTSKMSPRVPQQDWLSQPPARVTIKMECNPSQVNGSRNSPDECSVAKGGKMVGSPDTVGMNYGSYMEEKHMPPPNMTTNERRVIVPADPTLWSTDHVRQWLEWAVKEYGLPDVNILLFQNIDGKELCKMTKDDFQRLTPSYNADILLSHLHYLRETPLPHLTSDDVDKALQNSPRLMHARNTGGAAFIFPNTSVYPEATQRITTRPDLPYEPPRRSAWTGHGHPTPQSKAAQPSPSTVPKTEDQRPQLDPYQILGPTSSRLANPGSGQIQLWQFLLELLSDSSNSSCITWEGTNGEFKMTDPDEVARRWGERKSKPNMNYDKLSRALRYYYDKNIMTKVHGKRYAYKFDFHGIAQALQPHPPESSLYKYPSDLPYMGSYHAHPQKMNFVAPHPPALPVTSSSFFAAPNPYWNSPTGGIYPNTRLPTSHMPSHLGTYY
# How it was run: as §1
# ELF1 = ELF1 (Homo sapiens, UniProt P32519 1-619); settings: protein: recombinant; tags: N-terminal GST; dsDNA, one strand shown
# Chain of ELF1 (P32519 whole entry): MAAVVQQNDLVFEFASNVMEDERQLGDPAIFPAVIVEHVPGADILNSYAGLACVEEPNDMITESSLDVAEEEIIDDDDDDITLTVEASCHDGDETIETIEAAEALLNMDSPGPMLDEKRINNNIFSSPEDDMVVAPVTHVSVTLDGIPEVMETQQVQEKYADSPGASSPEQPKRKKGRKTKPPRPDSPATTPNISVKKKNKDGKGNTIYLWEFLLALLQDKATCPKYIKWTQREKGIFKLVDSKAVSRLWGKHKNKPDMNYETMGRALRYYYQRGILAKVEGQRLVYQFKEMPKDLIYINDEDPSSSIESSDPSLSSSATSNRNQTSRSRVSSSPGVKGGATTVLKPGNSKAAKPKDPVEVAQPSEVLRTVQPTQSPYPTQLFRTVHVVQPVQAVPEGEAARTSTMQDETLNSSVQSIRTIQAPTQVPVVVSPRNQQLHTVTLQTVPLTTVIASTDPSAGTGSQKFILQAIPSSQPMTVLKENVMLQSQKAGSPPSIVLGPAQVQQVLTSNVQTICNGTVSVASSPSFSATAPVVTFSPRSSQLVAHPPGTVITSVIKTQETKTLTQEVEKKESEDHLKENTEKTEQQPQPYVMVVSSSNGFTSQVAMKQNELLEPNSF
# How it was run: as §1
# EHF = molecular target: T5, EHF (Homo sapiens, UniProt Q9NZC4 1-300); settings: protein: recombinant; tags: N-terminal GST; dsDNA, one strand shown
# T5 sequence: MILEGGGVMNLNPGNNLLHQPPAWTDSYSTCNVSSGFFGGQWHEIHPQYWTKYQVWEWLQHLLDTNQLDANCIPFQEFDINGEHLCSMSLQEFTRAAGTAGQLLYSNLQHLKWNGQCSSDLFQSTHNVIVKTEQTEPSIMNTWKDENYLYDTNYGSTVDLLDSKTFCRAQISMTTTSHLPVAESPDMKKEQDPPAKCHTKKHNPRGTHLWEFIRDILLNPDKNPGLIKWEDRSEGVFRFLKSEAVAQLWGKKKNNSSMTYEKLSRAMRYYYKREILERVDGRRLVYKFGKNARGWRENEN
# How it was run: as §1
# SPI1 = SPI1 (Homo sapiens, UniProt P17947 1-270); settings: protein: recombinant; tags: N-terminal GST; dsDNA, one strand shown
# How it was run: as §1
# SPIB = SPIB (Homo sapiens, UniProt Q01892 1-262); settings: protein: recombinant; tags: N-terminal GST; dsDNA, one strand shown
# Chain of SPIB (Q01892 whole entry): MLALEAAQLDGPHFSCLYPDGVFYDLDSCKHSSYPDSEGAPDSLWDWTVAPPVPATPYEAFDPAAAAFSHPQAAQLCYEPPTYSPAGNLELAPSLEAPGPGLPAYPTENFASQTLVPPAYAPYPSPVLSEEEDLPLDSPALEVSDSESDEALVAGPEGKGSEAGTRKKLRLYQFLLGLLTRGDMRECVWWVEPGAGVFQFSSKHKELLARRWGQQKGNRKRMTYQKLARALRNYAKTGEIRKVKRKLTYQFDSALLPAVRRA
# How it was run: as §1
# ELK3 = molecular target: T6, ELK3 (Homo sapiens, UniProt P41970 1-407); settings: protein: recombinant; tags: N-terminal GST; dsDNA, one strand shown
# T6 sequence: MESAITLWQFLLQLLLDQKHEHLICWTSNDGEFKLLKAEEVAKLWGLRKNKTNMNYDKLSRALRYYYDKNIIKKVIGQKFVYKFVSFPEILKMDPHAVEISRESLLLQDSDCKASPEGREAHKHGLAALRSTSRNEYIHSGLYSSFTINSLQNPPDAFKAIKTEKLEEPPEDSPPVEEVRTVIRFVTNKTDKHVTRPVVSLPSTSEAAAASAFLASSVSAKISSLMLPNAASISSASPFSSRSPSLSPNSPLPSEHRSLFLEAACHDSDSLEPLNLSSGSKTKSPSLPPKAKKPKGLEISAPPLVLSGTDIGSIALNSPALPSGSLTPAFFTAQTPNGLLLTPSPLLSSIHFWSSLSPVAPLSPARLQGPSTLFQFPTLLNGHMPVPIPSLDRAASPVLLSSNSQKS
# How it was run: as §1
# FEV = molecular target: T7, FEV (Homo sapiens, UniProt Q99581 1-238); settings: protein: recombinant; tags: N-terminal GST; dsDNA, one strand shown
# T7 sequence: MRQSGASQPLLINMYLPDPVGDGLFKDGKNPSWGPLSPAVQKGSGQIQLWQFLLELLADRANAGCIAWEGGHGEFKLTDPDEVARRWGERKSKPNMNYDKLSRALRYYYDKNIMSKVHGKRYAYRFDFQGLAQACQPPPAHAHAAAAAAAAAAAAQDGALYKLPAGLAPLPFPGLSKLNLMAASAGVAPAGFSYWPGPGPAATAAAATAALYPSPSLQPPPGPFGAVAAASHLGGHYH
# How it was run: as §1
# ETV5 = ETV5 (Homo sapiens, UniProt P41161 1-510); settings: protein: recombinant; tags: N-terminal GST; dsDNA, one strand shown
# Chain of ETV5 (P41161 whole entry): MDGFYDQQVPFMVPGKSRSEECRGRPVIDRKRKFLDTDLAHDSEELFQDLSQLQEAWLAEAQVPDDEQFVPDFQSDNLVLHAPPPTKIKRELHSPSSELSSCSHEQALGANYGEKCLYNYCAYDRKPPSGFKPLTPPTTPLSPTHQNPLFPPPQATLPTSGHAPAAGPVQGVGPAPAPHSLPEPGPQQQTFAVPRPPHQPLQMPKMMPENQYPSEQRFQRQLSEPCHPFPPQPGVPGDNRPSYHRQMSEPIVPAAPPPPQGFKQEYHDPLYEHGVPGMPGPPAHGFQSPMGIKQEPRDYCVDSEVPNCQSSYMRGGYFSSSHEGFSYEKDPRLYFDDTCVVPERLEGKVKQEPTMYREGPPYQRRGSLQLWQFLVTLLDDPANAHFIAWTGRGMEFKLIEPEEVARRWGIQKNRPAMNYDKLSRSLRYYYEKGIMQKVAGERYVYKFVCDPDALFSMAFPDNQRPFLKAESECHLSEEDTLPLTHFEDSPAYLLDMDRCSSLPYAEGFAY
# How it was run: as §1
# HSF1 = HSF1 (Homo sapiens, UniProt Q00613 1-529); settings: protein: recombinant; tags: N-terminal GST; chain copies: 3; dsDNA, one strand shown
# Chain of HSF1 (Q00613 whole entry): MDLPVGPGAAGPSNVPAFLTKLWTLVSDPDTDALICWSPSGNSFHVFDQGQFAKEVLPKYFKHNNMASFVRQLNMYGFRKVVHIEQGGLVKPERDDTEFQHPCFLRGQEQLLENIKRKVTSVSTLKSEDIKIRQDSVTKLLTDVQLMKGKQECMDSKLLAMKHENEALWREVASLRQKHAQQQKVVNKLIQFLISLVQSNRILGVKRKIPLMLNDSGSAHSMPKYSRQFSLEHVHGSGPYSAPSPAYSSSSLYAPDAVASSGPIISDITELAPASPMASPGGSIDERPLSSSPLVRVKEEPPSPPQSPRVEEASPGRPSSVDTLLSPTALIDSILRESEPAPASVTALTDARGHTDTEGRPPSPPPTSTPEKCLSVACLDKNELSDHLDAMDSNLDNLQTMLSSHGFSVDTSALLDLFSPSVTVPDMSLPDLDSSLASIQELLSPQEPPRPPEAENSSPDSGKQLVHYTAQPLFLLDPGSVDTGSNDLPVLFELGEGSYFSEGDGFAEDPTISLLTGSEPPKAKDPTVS
# How it was run: as §1
# SPIC = molecular target: T8, SPIC (Homo sapiens, UniProt Q8N5J4 1-248); settings: protein: recombinant; tags: N-terminal GST; dsDNA, one strand shown
# T8 sequence: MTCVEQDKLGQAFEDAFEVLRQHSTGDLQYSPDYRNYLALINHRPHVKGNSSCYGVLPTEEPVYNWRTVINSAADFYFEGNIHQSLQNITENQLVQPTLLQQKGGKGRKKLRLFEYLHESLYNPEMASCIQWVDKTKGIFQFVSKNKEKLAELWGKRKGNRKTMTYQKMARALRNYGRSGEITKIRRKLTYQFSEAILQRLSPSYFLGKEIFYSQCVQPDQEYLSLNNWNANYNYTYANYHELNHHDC
# How it was run: as §1
# ELF4 = ELF4 (Homo sapiens, UniProt Q99607 1-663); settings: protein: recombinant; tags: N-terminal GST; dsDNA, one strand shown
# Chain of ELF4 (Q99607 whole entry): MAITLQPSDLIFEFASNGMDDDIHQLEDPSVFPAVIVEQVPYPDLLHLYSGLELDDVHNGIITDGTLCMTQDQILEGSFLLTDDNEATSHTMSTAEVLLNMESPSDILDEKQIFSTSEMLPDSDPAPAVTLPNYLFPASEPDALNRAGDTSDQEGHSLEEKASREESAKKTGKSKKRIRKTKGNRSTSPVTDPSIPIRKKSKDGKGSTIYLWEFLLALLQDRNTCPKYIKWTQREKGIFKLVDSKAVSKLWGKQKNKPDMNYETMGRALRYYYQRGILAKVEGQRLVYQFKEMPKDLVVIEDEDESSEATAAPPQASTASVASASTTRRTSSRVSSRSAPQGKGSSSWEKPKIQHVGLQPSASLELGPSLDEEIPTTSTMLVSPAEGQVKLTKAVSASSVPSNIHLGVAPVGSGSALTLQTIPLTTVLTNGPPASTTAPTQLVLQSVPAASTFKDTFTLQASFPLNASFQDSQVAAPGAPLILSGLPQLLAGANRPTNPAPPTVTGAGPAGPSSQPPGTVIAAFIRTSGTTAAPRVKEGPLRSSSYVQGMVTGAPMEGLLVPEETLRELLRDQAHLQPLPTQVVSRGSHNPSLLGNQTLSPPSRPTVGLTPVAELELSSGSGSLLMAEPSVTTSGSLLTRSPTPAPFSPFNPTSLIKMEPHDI
# How it was run: as §1
# ELK4 = molecular target: T9, ELK4 (Homo sapiens, UniProt P28324-2 1-405); settings: protein: recombinant; tags: N-terminal GST; dsDNA, one strand shown
# T9 sequence: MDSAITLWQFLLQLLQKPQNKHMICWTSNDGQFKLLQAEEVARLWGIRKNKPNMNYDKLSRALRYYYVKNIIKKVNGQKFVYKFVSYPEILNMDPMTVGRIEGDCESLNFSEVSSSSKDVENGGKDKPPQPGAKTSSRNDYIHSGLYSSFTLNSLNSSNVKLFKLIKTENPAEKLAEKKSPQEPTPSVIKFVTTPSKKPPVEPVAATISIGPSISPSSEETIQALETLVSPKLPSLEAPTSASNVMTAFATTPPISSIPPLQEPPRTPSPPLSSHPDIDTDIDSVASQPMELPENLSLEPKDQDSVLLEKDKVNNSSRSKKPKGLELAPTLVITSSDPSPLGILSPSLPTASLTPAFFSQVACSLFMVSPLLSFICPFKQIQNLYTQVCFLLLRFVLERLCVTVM
# How it was run: as §1
# ETV2 = molecular target: T10, ETV2 (Homo sapiens, UniProt O00321 1-342); settings: protein: recombinant; tags: N-terminal GST; dsDNA, one strand shown
# T10 sequence: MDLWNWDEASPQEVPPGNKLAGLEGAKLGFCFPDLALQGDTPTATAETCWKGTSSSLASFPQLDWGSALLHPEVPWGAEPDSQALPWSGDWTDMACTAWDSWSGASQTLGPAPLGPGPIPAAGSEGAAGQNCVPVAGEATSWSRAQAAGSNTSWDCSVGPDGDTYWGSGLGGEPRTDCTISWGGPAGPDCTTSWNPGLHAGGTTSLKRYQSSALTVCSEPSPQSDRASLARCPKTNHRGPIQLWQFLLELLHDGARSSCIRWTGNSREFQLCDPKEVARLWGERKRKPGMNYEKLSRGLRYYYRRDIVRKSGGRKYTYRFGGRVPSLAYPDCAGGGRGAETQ
# How it was run: as §1
# ELF3 = molecular target: T11, ELF3 (Homo sapiens, UniProt P78545 1-371); settings: protein: recombinant; tags: N-terminal GST; dsDNA, one strand shown
# T11 sequence: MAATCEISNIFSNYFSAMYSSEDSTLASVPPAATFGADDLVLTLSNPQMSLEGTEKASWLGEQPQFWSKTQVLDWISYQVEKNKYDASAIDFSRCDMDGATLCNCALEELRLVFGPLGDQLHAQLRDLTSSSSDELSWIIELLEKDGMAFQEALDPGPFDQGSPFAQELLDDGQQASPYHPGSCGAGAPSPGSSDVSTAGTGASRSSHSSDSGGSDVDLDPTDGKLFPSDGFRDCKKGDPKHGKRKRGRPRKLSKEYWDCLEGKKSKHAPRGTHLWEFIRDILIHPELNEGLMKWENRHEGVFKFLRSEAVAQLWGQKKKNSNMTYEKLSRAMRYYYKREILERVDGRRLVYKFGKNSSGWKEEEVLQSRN
# How it was run: as §1
# CRX = CRX (Homo sapiens, UniProt O43186 1-299); settings: protein: recombinant; tags: N-terminal GST; dsDNA, one strand shown
# Chain of CRX (O43186 whole entry): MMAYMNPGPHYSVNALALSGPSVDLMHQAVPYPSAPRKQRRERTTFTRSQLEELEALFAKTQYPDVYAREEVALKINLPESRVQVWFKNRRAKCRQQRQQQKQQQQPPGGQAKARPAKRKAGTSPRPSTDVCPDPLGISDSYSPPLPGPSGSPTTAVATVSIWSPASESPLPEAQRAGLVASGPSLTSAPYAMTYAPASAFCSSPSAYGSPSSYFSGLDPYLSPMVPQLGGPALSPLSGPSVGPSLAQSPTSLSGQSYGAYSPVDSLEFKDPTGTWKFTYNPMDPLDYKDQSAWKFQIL
# How it was run: as §1
# ETV1 = ETV1 (Homo sapiens, UniProt P50549 1-477); settings: protein: recombinant; tags: N-terminal GST; dsDNA, one strand shown
# Chain of ETV1 (P50549 whole entry): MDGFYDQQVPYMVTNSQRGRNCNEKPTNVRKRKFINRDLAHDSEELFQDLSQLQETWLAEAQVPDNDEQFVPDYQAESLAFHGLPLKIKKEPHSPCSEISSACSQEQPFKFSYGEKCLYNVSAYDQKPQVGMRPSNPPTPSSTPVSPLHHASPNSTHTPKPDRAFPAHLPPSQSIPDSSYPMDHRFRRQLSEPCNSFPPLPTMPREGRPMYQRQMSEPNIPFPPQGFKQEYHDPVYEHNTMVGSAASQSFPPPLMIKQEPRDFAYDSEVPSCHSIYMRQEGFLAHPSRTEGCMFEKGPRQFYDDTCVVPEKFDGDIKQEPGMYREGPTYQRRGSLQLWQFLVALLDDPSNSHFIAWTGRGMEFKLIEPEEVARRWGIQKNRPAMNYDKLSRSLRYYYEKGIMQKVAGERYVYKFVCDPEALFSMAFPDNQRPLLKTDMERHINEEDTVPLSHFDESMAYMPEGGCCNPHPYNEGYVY
# How it was run: as §1
sequence,measurement,setting,value
CCCGCA,binding signal,FLI1,"1.23 fold enrichment (6-mer frequency, TF over GST control)"
same,binding signal,ELK1,"1.2 fold enrichment (6-mer frequency, TF over GST control)"
same,binding signal,GABPA,"1.25 fold enrichment (6-mer frequency, TF over GST control)"
same,binding signal,ERG,"1.15 fold enrichment (6-mer frequency, TF over GST control)"
same,binding signal,ELF1,"1.29 fold enrichment (6-mer frequency, TF over GST control)"
same,binding signal,EHF,"1.29 fold enrichment (6-mer frequency, TF over GST control)"
same,binding signal,SPI1,"1.22 fold enrichment (6-mer frequency, TF over GST control)"
same,binding signal,SPIB,"1.29 fold enrichment (6-mer frequency, TF over GST control)"
same,binding signal,ELK3,"1.25 fold enrichment (6-mer frequency, TF over GST control)"
same,binding signal,FEV,"1.26 fold enrichment (6-mer frequency, TF over GST control)"
same,binding signal,ETV5,"1.27 fold enrichment (6-mer frequency, TF over GST control)"
same,binding signal,HSF1,"1.22 fold enrichment (6-mer frequency, TF over GST control)"
same,binding signal,SPIC,"1.27 fold enrichment (6-mer frequency, TF over GST control)"
same,binding signal,ELF4,"1.34 fold enrichment (6-mer frequency, TF over GST control)"
same,binding signal,ELK4,"1.35 fold enrichment (6-mer frequency, TF over GST control)"
same,binding signal,ETV2,"1.28 fold enrichment (6-mer frequency, TF over GST control)"
same,binding signal,ELF3,"1.36 fold enrichment (6-mer frequency, TF over GST control)"
same,binding signal,CRX,"1.1 fold enrichment (6-mer frequency, TF over GST control)"
same,binding signal,ETV1,"1.23 fold enrichment (6-mer frequency, TF over GST control)"
